# Measured values: PubChem BioAssay (NCI)
# Where “and” joins values, the source holds several entries; their conditions need not be identical. Equal entries are not always repeated. Compounds without any hit were thinned out: in the full panel of roughly 83,000, 20% have a hit.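 The test compound was applied at a single concentration to cells in 96-well plates for 48 hours, and percent growth was recorded.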 A number with no mark means an inactive call. Calls of active or inactive are those of the source. How the source made its calls: active means growth percent below 10; inactive means the rest.
# Tests used:
# Test in all cases: NCI-60 one-dose screen, 48 h (100 = growth as untreated, 0 = no growth, -100 = all killed)
# T-47D breast = test system: T-47D breast
# BT-549 breast = test system: BT-549 breast
# MDA-MB-435 melanoma = test system: MDA-MB-435 melanoma
# SW-620 colon = test system: SW-620 colon
# MCF7 breast = test system: MCF7 breast
# HCT-116 colon = test system: HCT-116 colon
# KM12 colon = test system: KM12 colon
# HCC-2998 colon = test system: HCC-2998 colon
compound,measurement,setting,value
CCCCCCCCCCCCCCCc1ccc(Cl)c(O)c1Cl (tested in a mixture with another compound),growth,T-47D breast; 0.25 µM,35.5%
same,growth,T-47D breast; 10 µM,85.4%
same,growth,BT-549 breast; 0.25 µM,66.2%
same,growth,BT-549 breast; 10 µM,103%
same,growth,MDA-MB-435 melanoma; 0.25 µM,56%
same,growth,MDA-MB-435 melanoma; 10 µM,103%
same,growth,SW-620 colon; 0.25 µM,24.4%
same,growth,SW-620 colon; 10 µM,101%
same,growth,MCF7 breast; 0.25 µM,16.4%
same,growth,MCF7 breast; 10 µM,112%
same,growth,HCT-116 colon; 0.25 µM,21.4%
same,growth,HCT-116 colon; 10 µM,75.7%
same,growth,KM12 colon; 0.25 µM,46%
same,growth,KM12 colon; 10 µM,96.7%
Cc1cccc(/C=C\C(=O)c2ccc(Cl)cc2)c1,growth,T-47D breast; 10 µM unless noted,93.8% and 91.9%
same,growth,BT-549 breast; 10 µM unless noted,82.9%
same,growth,MDA-MB-435 melanoma; 10 µM unless noted,95.6% and 84.4%
same,growth,SW-620 colon; 10 µM unless noted,89.3% and 69%
same,growth,MCF7 breast; 10 µM unless noted,51.5% and 73.7%
same,growth,HCT-116 colon; 10 µM unless noted,52.5% and 62.3%
same,growth,HCC-2998 colon; 10 µM unless noted,95% and 98.2%
same,growth,KM12 colon; 10 µM unless noted,96.3% and 95.1%
CC1=NN(c2ccccc2)C(=O)C1C(=O)c1ccccc1 (configuration not stated),growth,T-47D breast; 10 µM unless noted,86.9%
same,growth,BT-549 breast; 10 µM unless noted,103%
same,growth,MDA-MB-435 melanoma; 10 µM unless noted,104%
same,growth,SW-620 colon; 10 µM unless noted,101%
same,growth,MCF7 breast; 10 µM unless noted,86%
same,growth,HCT-116 colon; 10 µM unless noted,98.3%
same,growth,HCC-2998 colon; 10 µM unless noted,90.5%
same,growth,KM12 colon; 10 µM unless noted,93.2%
Cc1cc(O)c(C(C)C)cc1N,growth,T-47D breast; 10 µM unless noted,16.1% and 71.8%
same,growth,BT-549 breast; 10 µM unless noted,109% and 98.1%
same,growth,MDA-MB-435 melanoma; 10 µM unless noted,117% and 98.9%
same,growth,SW-620 colon; 10 µM unless noted,109% and 102%
same,growth,MCF7 breast; 10 µM unless noted,94.3% and 92.7%
same,growth,HCT-116 colon; 10 µM unless noted,87.2% and 104%
same,growth,HCC-2998 colon; 10 µM unless noted,105% and 94.2%
same,growth,KM12 colon; 10 µM unless noted,110% and 114%
CC1(C)OB(c2ccc(Cn3cc(F)c(=O)[nH]c3=O)cc2)OC1(C)C,growth,T-47D breast; 10 µM,102%
same,growth,T-47D breast; 50 µM,49.3%
same,growth,BT-549 breast; 10 µM,104%
same,growth,BT-549 breast; 50 µM,40.1%
same,growth,MDA-MB-435 melanoma; 10 µM,83.6%
same,growth,MDA-MB-435 melanoma; 50 µM,4.27% (active)
same,growth,MCF7 breast; 10 µM,100%
same,growth,MCF7 breast; 50 µM,19.1%
same,growth,HCT-116 colon; 10 µM,101%
same,growth,HCT-116 colon; 50 µM,29.3%
same,growth,HCC-2998 colon; 10 µM,104%
same,growth,HCC-2998 colon; 50 µM,74.4%
same,growth,KM12 colon; 10 µM,99%
same,growth,KM12 colon; 50 µM,26.4%
CCN(CC)CCc1nc(-c2ccccc2)no1,growth,T-47D breast; 10 µM unless noted,55.8% and 81.1%
same,growth,BT-549 breast; 10 µM unless noted,55.2% and 103%
same,growth,MDA-MB-435 melanoma; 10 µM unless noted,90.1% and 99.3%
same,growth,SW-620 colon; 10 µM unless noted,73.3% and 114%
same,growth,MCF7 breast; 10 µM unless noted,58.5% and 96%
same,growth,HCT-116 colon; 10 µM unless noted,85.5% and 103%
same,growth,HCC-2998 colon; 10 µM unless noted,113% and 111%
same,growth,KM12 colon; 10 µM unless noted,85% and 111%
O=[N+]([O-])c1ccc2nc3c4ccccc4c4ccccc4c3nc2c1,growth,T-47D breast; 10 µM unless noted,67.9%
same,growth,BT-549 breast; 10 µM unless noted,86.9%
same,growth,MDA-MB-435 melanoma; 10 µM unless noted,95%
same,growth,SW-620 colon; 10 µM unless noted,63.4%
same,growth,MCF7 breast; 10 µM unless noted,65%
same,growth,HCT-116 colon; 10 µM unless noted,33.6%
same,growth,HCC-2998 colon; 10 µM unless noted,89.8%
same,growth,KM12 colon; 10 µM unless noted,89.3%
c1ccc(NCc2ccc3c(c2)OCO3)cc1,growth,T-47D breast; 10 µM unless noted,94.3% and 110%
same,growth,BT-549 breast; 10 µM unless noted,99.4% and 85.2%
same,growth,MDA-MB-435 melanoma; 10 µM unless noted,111% and 98.2%
same,growth,SW-620 colon; 10 µM unless noted,102% and 101%
same,growth,MCF7 breast; 10 µM unless noted,99.7% and 102%
same,growth,HCT-116 colon; 10 µM unless noted,103% and 98.3%
same,growth,HCC-2998 colon; 10 µM unless noted,102% and 112%
same,growth,KM12 colon; 10 µM unless noted,103% and 102%
COC(=O)/C=C/c1cc(O)c2c(c1)C(C(=O)OC)C(c1ccc(O)c(O)c1)O2 (configuration not stated),growth,T-47D breast; 10 µM unless noted,84.7% and 84.1%
same,growth,BT-549 breast; 10 µM unless noted,-2.3% (active) and -1.89% (active)
same,growth,MDA-MB-435 melanoma; 10 µM unless noted,-37.6% (active) and -26% (active)
same,growth,SW-620 colon; 10 µM unless noted,19.4% and 29.6%
same,growth,MCF7 breast; 10 µM unless noted,15.1% and 13.7%
same,growth,HCT-116 colon; 10 µM unless noted,8.03% (active) and 7.89% (active)
same,growth,HCC-2998 colon; 10 µM unless noted,27.8% and 29.9%
same,growth,KM12 colon; 10 µM unless noted,11.9% and 11.7%
COc1c(/C(C)=N/N=c2sc(C(C)=O)nn2-c2ccc(Cl)cc2)c(Oc2ccccc2)c(OC)c2occc12,growth,T-47D breast; 10 µM unless noted,98.7% and 76.5%
same,growth,BT-549 breast; 10 µM unless noted,115% and 103%
same,growth,MDA-MB-435 melanoma; 10 µM unless noted,103% and 104%
same,growth,SW-620 colon; 10 µM unless noted,102% and 92.8%
same,growth,MCF7 breast; 10 µM unless noted,99.9% and 88.3%
same,growth,HCT-116 colon; 10 µM unless noted,96.4% and 77.8%
same,growth,HCC-2998 colon; 10 µM unless noted,107% and 110%
same,growth,KM12 colon; 10 µM unless noted,93.7% and 96.5%
